# Tb PFK inh-1: blocks T. brucei phosphofructokinase; O15648; T. brucei PFK, ADP-Glo luminescence; Potency, µM (titrated, usually from 57.5 µM), for inactives: at the top dose activity, negative = inhibition, usual class: inhibitors; 0.17% of 330,000 active; AID 485367;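 note: potency is the fitted concentration of half-maximal effect; 0% = uninhibited 1x PFK enzyme wells and -100% = no-enzyme wells; nearly all actives have a fitted effect of over 60% in size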
# Target sequence (O15648 whole entry, looked up): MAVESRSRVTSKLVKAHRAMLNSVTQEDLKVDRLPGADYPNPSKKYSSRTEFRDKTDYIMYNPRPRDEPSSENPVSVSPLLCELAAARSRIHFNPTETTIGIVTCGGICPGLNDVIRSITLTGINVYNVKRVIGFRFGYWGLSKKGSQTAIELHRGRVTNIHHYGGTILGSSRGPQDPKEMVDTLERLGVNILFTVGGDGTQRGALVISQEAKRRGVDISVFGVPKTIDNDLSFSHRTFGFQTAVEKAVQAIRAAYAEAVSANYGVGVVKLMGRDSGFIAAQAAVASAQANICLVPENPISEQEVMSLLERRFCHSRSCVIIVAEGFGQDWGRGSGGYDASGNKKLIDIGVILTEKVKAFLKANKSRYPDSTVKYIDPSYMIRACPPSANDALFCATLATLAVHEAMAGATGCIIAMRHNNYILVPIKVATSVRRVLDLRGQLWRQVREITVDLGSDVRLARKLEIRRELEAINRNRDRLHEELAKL
#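 Compounds were pin-transferred as a titration series up to 57 uM into substrate buffer (0.5 mM F6P, 0.1 mM ATP, pH 8.0), then 1.25 nM PFK was added and reactions ran 45 min before ADP-Glo detection.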
# Pin1 inhibitor: inhibitors of human Pin1; Pin1 FP peptide displacement, HiFluor488, 10 min; Potency, µM (titrated, usually from 115 µM), inactives show top-dose activity, negative = inhibition, hits mostly inhibitors; 0.009% of 390,000 active; AID 504891; active = well fitted inhibition curve with a large enough effect in the polarisation, with a control signal flat, not every such curve was filed as active; inconclusive = small, poorly fitted or top-dose-only effect, or effect the other way, or a change in a side signal; inactive = no such curve, though single readings can be large or run the other way; the % refers to the polarisation; note: potency is the fitted concentration of half-maximal effect; % is set by controls: 0 for no effect and ±100 for the full control effect
# PI4K2A block: PI4K2A (human) kinase inhibition; Q9BTU6; purified PI4K2A, ADP-Glo luminescence, 1 h; active compounds read low; activity change, negative = inhibition, % at 76.9 µM; 0.13% of 420,000 active; in the data active = activity change below about -50%; inconclusive = mostly about -30% to -49%;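 note: -100% = wells without enzyme as full effect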
#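 PI4K2A activity was measured by ADP-Glo luminescence: enzyme (4 ug/mL stock) and phosphatidylinositol (1.2 mM stock) in Tris pH 7.5/MgCl2/EGTA/Triton X-100 buffer were reacted with ATP (300 microM stock) for one hour at ambient temperature.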
# PGK inhibitor: blocks T. brucei phosphoglycerate kinase. Potency, µM (highest dose often 57.5 µM), without a hit: top-dose activity change, negative = inhibition, most hits filed as inhibitors. PGK/GAPDH coupled, Kinase-Glo luminescence, 60 min. 0.043% of 380,000 active; note: potency is the fitted concentration of half-maximal effect; % is set by controls: 0 for no effect and ±100 for the full control effect; nearly all actives have a fitted effect of over 60% in size
#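 Recombinant glycosomal PGK reaction used 1,3-bisphosphoglycerate generated in-well by GAPDH (100nM final) in 100mM TEA pH 7.6, 5mM MgCl2, 0.01% Tween-20. After 60 minutes at room temperature, ATP was read by Kinase-Glo Plus luminescence end-point.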
# PI5P4Ka inh: inhibitors of human PI5P4K alpha. 1.2% of 330,000 active. P48426. AID 652105. max response, %. PI5P4Kalpha enzyme, ADP-Glo luminescence, 60 min; active compounds read low; active = max response of -50% or lower; inconclusive = between -30% and -50%; inactive = -30% or higher; note: value at the top dose of about 77 µM; % is set by controls: 0 for no effect and ±100 for the full control effect
#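 Quantitative HTS of the MLSMR library against PI5P4Kalpha with substrate. ATP added last at 5 microM final; room temperature, 60 minutes. Remaining ATP depleted, ADP converted and read as luminescence.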
# TbPFK ATP: orthogonal confirmation of T. brucei phosphofructokinase inhibitors; Potency, µM (doses to about 57.5 µM), for the others: top-dose inhibition; Tb PFK enzyme, ATP depletion, Kinase-Glo Plus luminescence; 47% of 1,100 active; shares compounds with Tb PFK inh-1; calls by dose curve; note: potency is the fitted concentration of half-maximal effect; nearly all actives have a fitted effect of over 60% in size
# Tb PFK inh-2: validation of T. brucei phosphofructokinase inhibitors; shares compounds with Tb PFK inh-1; Potency, µM (highest dose often 57.5 µM), for inactives: at the top dose activity change, negative = inhibition, usual class: inhibitors; purified T. brucei PFK, ADP-Glo luminescence, 45 min; 41% of 1,100 active; AID 504637;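 note: potency is the fitted concentration of half-maximal effect; plate controls were full PFK enzyme control for no effect and no enzyme control for full effect; nearly all actives have a fitted effect of over 60% in size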
# An asterisk follows results filed as active; i = inactive; ? = inconclusive; / = no result shown. Many of the other results were omitted from the sample, so hits are more common in it than they were. Unless noted, calls come from the whole dose curve; as a rule, active = well fitted curve in the direction sought with a large enough effect; inconclusive = small, poorly fitted or top-dose-only effect, or another doubt; inactive = no such curve, though single readings can be large; an effect the other way counts as inactive or inconclusive.
SMILES,Tb PFK inh-1,Pin1 inhibitor,PI4K2A block,PGK inhibitor,PI5P4Ka inh,TbPFK ATP,Tb PFK inh-2
O=C1CC(=O)N(Cc2ccco2)C(=S)N1,21µM*,?,?,?,?,24µM*,?
O=C(COc1ccccc1[N+](=O)[O-])Nc1cccc(S(=O)(=O)NC2=NCCCCC2)c1,?,-17%,-1,-14%,-24,?,?
Clc1ccc(Cn2ccnc2)cn1,0%,0%,4,-3%,-4,/,/
C[C@H]1CNCCc2ccc(Cl)cc21,/,/,-3,/,/,/,/
CN1CCCN(C(=O)COc2ccc(F)cc2F)CC1,-17%,5%,5,6%,4,/,/
S=C1CCSc2ccc(Cl)cc2N1,?,8%,-2,6%,-2,?,?
N#Cc1c(F)cccc1NCc1cccs1,?,-8%,3,-6%,-2,?,?
Cc1cc(C)c(C)c(S(=O)(=O)N2CCC(C(=O)OCC(=O)N3c4ccccc4NC(=O)C3(C)C)CC2)c1C,?,15%,-5,-4%,-2,?,?
O=c1c2ccccc2nc2n1CCC2,?,-18%,-9,?,-3,27µM*,17µM*
NS(=O)(=O)c1ccc(N/N=C/c2ccc(O)c(O)c2O)c([N+](=O)[O-])c1,?,?,-19,-19%,-75*,?,?
CCC1(CC)C(=O)N(Cc2ccccc2)C(=O)N(Cc2ccccc2)C1=O,2%,?,-2,-9%,/,/,/
O=C(COc1ccc(Cl)cc1Cl)Nc1ccc(S(=O)(=O)NC2=NCCCCC2)cc1,15µM*,0%,-5,3%,-7,?,30µM*
CCOC(=O)N1CCC(NS(=O)(=O)c2ccc3c(c2)oc(=O)n3C)CC1,0%,20%,5,3%,/,/,/
O=C1Nc2ccccc2N(O)N1c1ccc(Cl)c(Cl)c1,11µM*,-3%,-1,-8%,0,?,-15%
O=c1c2ccccc2nc(Cc2ccccc2)n1-c1ccccc1,3%,-1%,-1,-2%,1,/,/
CCCN(CCC)c1c([N+](=O)[O-])cc(S(N)(=O)=O)cc1[N+](=O)[O-],/,/,i,/,/,/,/
O=C1C(Cl)=C(N2CCCCC2)C(=O)N1c1ccccc1,?,9%,0,-5%,/,-19%,13%
CC(=O)N(C1=C(Cl)C(=O)c2ccccc2C1=O)C1CCCCC1,0.67µM*,0%,-6,-1%,-87*,0.38µM*,0.38µM*
COc1ccccc1OCc1nnc(SCC(=O)NCc2ccco2)n1Cc1ccco1,?,?,-5,?,?,7.6µM*,7.6µM*
CC(C)NCC(O)c1ccc([N+](=O)[O-])cc1 (stereo not drawn),/,/,-1,/,/,/,/
Cc1cccc(C(=O)Nc2ccc(C(=O)OCc3cc(=O)n4nc(C5CC5)sc4n3)cc2)c1,/,39%,1,-9%,/,/,/
O=C1OC(Nc2ccc(F)c([N+](=O)[O-])c2)c2ccccc21 (stereo not drawn),15µM*,5%,-5,-8%,-5,21µM*,?
C=C(C)C(=O)Nc1cccc(C2=NOC3(C2)C[C@@H](C(N)=O)N(C(=O)/C=C/C=C/C)C3)c1 (stereo partly drawn),3.8µM*,/,-27,?,-50*,0.13µM*,0.19µM*
C[C@@H](C1CC[C@@]2(O)C3=CC(=O)[C@@H]4C[C@@H](O)[C@@H](O)C[C@]4(C)[C@H]3CC[C@]12C)[C@H](O)CCC(C)(C)O (stereo partly drawn),/,-1%,/,/,/,/,/
O=C1C(SCCO)=C(SCCO)C(=O)c2ccccc21,9.5µM*,?,?,-18%,-107*,0.6µM*,?
CCCCOc1ccc(C(=O)NCCc2csc(-c3ccc(OC)cc3)n2)cc1,/,?,-1,-2%,/,/,/

# Screening results from PubChem BioAssay.
